This is part of a sample that, as a whole, favours compounds with a hit. Of some 83,000 tested, about 20% had one in any assay.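 Step 1: grow cells in 96-well plates. Step 2: add test compound at a single concentration. Step 3: incubate 48 h. Step 4: record percent growth.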 Values without a mark were called inactive. Active and inactive are the calls of the source. How the source made its calls: active means growth percent below 10; inactive means the rest.

The subject of this test is SF-539 CNS. In words: NCI-60 one-dose screen, 48 h (100 = growth as untreated, 0 = no growth, -100 = all killed). The following applies: 10 µM unless noted.
For `CC(C)(C)c1ccc(Cn2cc(CSc3nc4ccccc4s3)nn2)cc1`, the growth is 101%.

As for `CCN1CCN(Cc2ccc(Cc3ncc(F)c(-c4cc(F)c5nc(C)n(C(C)C)c5c4)n3)nc2)CC1`, the growth was 59.8%.

For `CC(=O)NCC(=O)N1[C@@H]2CC[C@H]1c1ccc(Nc3ncc(C(F)(F)F)c(NC4CCC4)n3)cc12`, the growth is 11.2% [2.5 µM].

As to `O=C(NOCCO)c1cc(CN2OCCCC2=O)c(F)c(F)c1Nc1ccc(I)cc1F`, the growth is 55.4%.

For `CC(C)CC(=O)Nc1n[nH]c2c1CN(C(=O)C1CCN(C)CC1)C2(C)C`, the growth is -22.3% (active).

On to `Cc1ccc(N)cc1CN1C(=O)c2ccccc2C1=O`, for which the growth is 107%.

As for `COCc1c(-c2ccc(NC(=O)Nc3cc(C(F)(F)F)ccc3F)c(F)c2)c2c(N)ncnn2c1CN1CCOCC1`, the growth is -71.5% (active).

Consider `O=C(CNc1nc2ccccc2s1)Nc1ccc(-c2nc3ccccc3s2)cc1`, for which the growth was 107%.

`N#CC[C@H](C1CCCC1)n1cc(-c2ncnc3[nH]ccc23)cn1`: the growth is 67.4%.

With `C=CC(=O)Nc1cc2c(Nc3ccc(F)c(Cl)c3)ncnc2cc1C#CC(C)(C)N1CCN(C)CC1`, the growth was -100% (active).

Take `CC(=O)C1=C(C)NC(SCc2nnc(-c3ccc(C)cc3)o2)=NC1c1ccc(F)cc1` (centres undefined): the growth is 93.4%.

In the case of `CNC(=O)c1ccc(Nc2ncc(C(F)(F)F)c(NCc3nccnc3N(C)S(C)(=O)=O)n2)cc1`, the growth is -42.7% (active).

In the case of `C/C=C/C=N/NC(=S)Nc1ccccc1`, the growth was 89.5%.

Take `COc1cc(N2CCC(N(C)C)CC2)ccc1Nc1ncc(Cl)c(Nc2ccccc2P(C)(C)=O)n1`: the growth is -49.3% (active).

These data come from PubChem BioAssay (NCI).
